Source: PubChem (National Center for Advancing Translational Sciences (NCATS))
HCMV inh: blocks human cytomegalovirus replication; activity change, negative = inhibition, % at 57.5 µM; HFF cells, HCMV-luciferase reporter, 72 h; hits give low values; 410,000 tested, 4.5% active; AID 1259415; in the data active = activity change below about -60%; inconclusive = no clear call, values can overlap the other calls; inactive = above about -39%
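Screen run at 2 compound doses on HFFs infected with reporter HCMV, MOI 1 PFU/cell. Luciferase activity from cell lysates at 72 h post infection gave inhibition relative to buffer-only and Salinomycin wells.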
HCV inh: inhibitors of hepatitis C virus infection; Huh7.5.1 HCVcc-Cre infection, luciferase reporter, 44 h; Potency, µM (highest dose often 41.8 µM), for the others: top-dose activity change, negative = inhibition, hits mostly inhibitors; 340,000 tested, 3.4% active; AID 651820; active = well fitted inhibition curve with a large enough effect; inconclusive = small, poorly fitted or top-dose-only effect, or another doubt; inactive = no such curve, though single readings can be large or run the other way; note: potency is the fitted concentration of half-maximal effect
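Infectious HCVcc-Cre (~0.5 moi) was added to cells just after compound, with cells seeded 4 h earlier at 1,000 per well. Luciferase activity after 44 h culture reported infection; substrate was incubated 15 min at room temperature before reading.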
Lassa entry inh: Lassa virus entry inhibition | AID 540256 | Lassa virus pseudotype entry inhibition, cell reporter | Potency, µM (series often up to 37.9 µM), without a hit: at the highest dose activity change, negative = inhibition, actives largely listed as inhibitors | 300,000 tested, 1.2% active; calls by dose curve; tested in HEK293 cells; note: potency is the fitted concentration of half-maximal effect; nearly all actives have a fitted effect of over 50% in size
Vaccinia Venus: vaccinia inhibition (Venus reporter); 330,000 tested, 0.46% active; Potency, µM (doses to about 36.5 µM), for the others: top-dose activity change, negative = inhibition, usual class: inhibitors; AID 720580; Vaccinia virus Venus reporter expression, fluorescence; calls by dose curve; tested in A549 cells; note: potency is the fitted concentration of half-maximal effect; nearly all actives have a fitted effect of over 30% in size
VACV mCherry inh: vaccinia inhibition (mCherry reporter); AID 720579; 310,000 tested, 0.63% active; Potency, µM (highest dose often 36.5 µM), for inactives: at the highest dose activity change, negative = inhibition, hits mostly inhibitors; Vaccinia virus mCherry reporter infection, fluorescence; calls by dose curve; tested in A549 cells; note: potency is the fitted concentration of half-maximal effect; nearly all actives have a fitted effect of over 35% in size
MARV entry inh: inhibitors of Marburg virus binding or cell entry; Marburg virus pseudotyped entry inhibition, cell reporter; Potency, µM (highest dose often 37.8 µM), for the others: top-dose activity change, negative = inhibition, actives largely listed as inhibitors; 300,000 tested, 1.8% active; calls by dose curve; tested in HEK293 cells; note: potency is the fitted concentration of half-maximal effect
Starred values were filed as active, the others as inactive; i = inactive; ? = inconclusive; . = not tested or not shown; ! = a repeat was not active; [ ] = remark or other dose. Only some compounds are listed: those with a hit (about 7.8% of all), similar ones and a draw of the others. % is set by controls: 0 for no effect and ±100 for the full control effect.

SMILES | HCMV inh | HCV inh | Lassa entry inh | Vaccinia Venus | VACV mCherry inh | MARV entry inh
O=C(COC(=O)C1(c2ccccc2F)CCCC1)NCc1cccs1 | -69.4* | -17.7% | ? | -3.5% | -4.8% | ?
COc1ccc(CCn2c(=S)[nH]c(=O)c3cccnc32)cc1OC | . | . | . | -29.4% | -16.5% | .
Cn1cnnc1SCC(=O)c1c(N)n(Cc2ccccc2)c(=O)n(C)c1=O | -64.3* | 7.9% | 0.3% | -3.7% | -7.1% | -10.4%[46.1 µM]
COc1ccc(NC(=O)Nc2nnc(-c3ccncc3)s2)cc1 | ? | -13.4% | -25.7%[46.1 µM] | -17.8% | -4.8% | ?
Cc1c(C(=O)NCc2ccc(C(F)(F)F)cc2)sc(=O)n1Cc1ccc(S(=O)(=O)N(C)C)cc1 | -72.7* | . | . | -21.6% | -6.7% | .
COc1ccc(Sc2ccc(-c3nc4cnccn4c3NC3CCCCC3)cc2OC)cc1 | 3.5 | -9.4% | . | 11.2µM* | ? | .
CN(C)CCCN1c2ccc(O)cc2Sc2ccc(Cl)cc21 | -36.1 | . | . | ? | -14.5% | .
CCN(CC)CC(O)CNc1ccnc2c(Cl)ccc(Cl)c12 (stereo not drawn) | -25.4 | ? | 20.3%[46.1 µM] | -1.7% | ? | ?
COc1ccc(Cn2cc(C(=O)c3ccc(OC)cc3)c(=O)c3cc4c(cc32)OCCO4)cc1 | ? | . | ? | -6.2% | -9.1% | -17.2%[46.1 µM]
CC(NC(=S)NC1CCC(C(C)(C)C)CC1)c1ccccc1 (stereo not drawn) | -81.7* | ? | . | . | . | .
COc1cc2c(c3oc(-c4ccccc4)cc(=O)c13)C=CC(C)(C)O2 | ? | 1µM* | . | -24.7% | -29.8% | .
C/C=C(\C)C(=O)Nc1cccc(C2=NOC3(C2)C[C@@H](C(N)=O)N(C(=O)/C(C)=C/C)C3)c1 (stereo partly drawn) | -67.6* | 5.6% | . | -1.7% | i | .
Cc1cccc(Nc2ncnc3ccc(Br)cc23)c1 | -60.5* | -17.8% | -6.0%[46.1 µM] | ? | -1.3% | ?
C/C(=N\Nc1nc(N)cc(Cl)n1)c1ccc(F)cc1 | -5.7 | ? | . | -13.8% | -10.6% | .
CCCCCOC(=O)CSc1ncnc2c1sc1nc(N3CCOCC3)c3c(c12)CCCC3 | -2.6 | . | 4.3%[46.1 µM] | -1.7% | -8.1% | -11.0%[46.1 µM]
CCC(=O)c1ccc(OCC(=O)Nc2nc(-c3cccnc3)cs2)cc1 | 1.5 | 13.7% | ? | -3.2% | -12.0% | 1.8%
Cc1ccc(CCNc2ccc3ccccc3c2)cn1 | -63.0* | -8.0% | ? | 5.9% | -11.4%[1.46 µM] | ?
O=C(CCCc1nc(-c2ccc(Cl)cc2)no1)Nc1cccnc1 | -71.8* | ? | ? | . | . | -49.4%
COc1ccc(C(=O)NC(=S)Nc2ccccc2N2CCOCC2)cc1Br | -11.2 | 15.8µM* | ? | -8.1% | -0.3% | ?
COc1ccc(-c2cn[nH]c2-c2ccc(OC)cc2O)cc1 | -64.8* | ? | ? | -24.6% | ? | -19.5%[46.1 µM]
Nc1ccc(-c2nc3ccccc3[nH]2)cc1 | 126.8 | 2.9% | . | 7.3% | 30.3% | .
O=C1C=CC(=O)N1CCCCCCN1C(=O)C=CC1=O | -101.6* | ? | ? | -25.8% | -27.4% | ?
O=C(c1cc(COc2ccc(F)cc2F)on1)N1CCCC(c2ccccc2)C1 (stereo not drawn) | -62.5* | ? | 7.08µM* | -30.7% | -20.9% | ?
CNC(=O)COC(=O)/C=C/c1cccs1 | -12.2 | 9.6% | 1.0% | 3.9% | 1.5% | ?
C#CCOCCOCCOCCNc1nc(N2CCN(C(=O)CCCCCCCCCCNC(=O)[C@H]([C@@H](C)CC)n3cc(CCCCN=C(N)N)nn3)CC2)nc(N2CCN(C(=O)CCCCCCCCCCNC(=O)[C@H](CO)n3cc(CCCCCN)nn3)CC2)n1 | . | ? | . | 7.08µM* | ? | .
SMILES | HCMV inh | HCV inh | Lassa entry inh | Vaccinia Venus | VACV mCherry inh | MARV entry inh
COc1ccc(Cn2c(=O)oc3ccccc32)cc1OC | -33.2 | . | . | -26.9% | -14.0% | .
NNC(=O)c1ccc(OCC2CC(c3ccc(Cl)cc3)=NO2)cc1 (stereo not drawn) | -95.1* | ? | ? | ? | -25.5% | ?
CC(Oc1ccc(F)cc1)C(=O)Nc1nc(-c2ccccn2)cs1 (stereo not drawn) | -90.3* | 8.91µM* | ? | ? | ? | ?
Cc1ccc(N2CC(NC(=O)c3cccc(Cl)c3)CC2=O)cc1C (stereo not drawn) | -6.7 | . | -19.8%[46.1 µM] | -7.8%[7.34 µM] | -0.3%[7.34 µM] | .
COc1cc(OC)cc(C(=O)Nc2cccc(NC(=O)c3ccccc3)c2)c1 | -4.9 | 10µM* | ? | -12.7% | -2.7% | ?
COc1ccc(-c2nn(-c3ccccc3)cc2CO)cc1 | 3.4 | ? | 18.5% | -15.3% | . | ?
Cc1ccc(N2CC(NC(=O)C3CCCCC3)CC2=O)cc1 (stereo not drawn) | 51.7 | . | 13.7%[46.1 µM] | -14.6%[7.34 µM] | -9.4%[7.34 µM] | .
CN(C)CCNC(=O)/C(=C/c1ccc(-c2cccc([N+](=O)[O-])c2)o1)NC(=O)c1ccccc1 | -21.9 | 10µM* | ? | -13.9% | -5.4% | ?
COc1ccc(OC)c(CN2C[C@H](Sc3ccc(F)cc3)C[C@H]2C(=O)N(C)C)c1 | . | . | . | -10.7% | -18.4% | .
NCCOc1ccc(C2CCCCC2)cc1 | 6.9 | -10.5% | 1.9% | 0.6% | -18.7% | ?
COC(=O)CC1=CO[C@@H](O)[C@@H]2C(CO)=CC[C@@H]12 | . | . | . | . | . | 15.9%[14.2 µM]
COc1ccccc1CCC(=O)O | . | . | . | -6.1% | -9.0% | .
CC(=O)c1sc2nc(-c3cccs3)cc(C(F)(F)F)c2c1N | 12.0 | ? | 2.5% | 15.9% | . | 0.0%
Cn1c(SCC(=O)NCc2ccco2)nnc1-c1ccc(NC(=O)c2ccccc2)cc1 | . | . | . | -16.3% | -21.4% | .
C[C@H](CO)N1C[C@H](C)[C@@H](CN(C)C(=O)Nc2ccccc2)Oc2c(NS(=O)(=O)c3cn(C)cn3)cccc2C1=O | -11.0 | 22.7% | . | -20.7% | i | .
COc1ccc(CNC(=O)c2cc(-c3ccc(C)cc3)nc3n[nH]c(-c4ccc(Br)cc4)c23)cc1 | 11.7 | . | -6.0%[46.1 µM] | -3.6% | -6.0% | .
CCOCC(O)CNc1ccccc1 (stereo not drawn) | ? | 30.2% | 5.0% | -7.3% | i | ?
CCCOc1ccccc1/C=C1\SC(N2CCCCC2)=NC1=O | -81.9* | 10µM* | ? | 6.1% | -13.8% | ?
O=C(NNC(=S)Nc1ccc(Cl)c(Cl)c1)c1ccccn1 | -82.3* | 4.47µM* | . | ? | ? | .
CCCc1nc2ccc(NC(=O)c3ccccc3OC)cn2n1 | -13.2 | . | . | . | . | .
Cc1cc(Nc2ccc(F)cc2)nc(-n2nc(C)cc2C)n1 | -83.4* | . | -10.8%[46.1 µM] | -17.2%[7.34 µM] | -8.8%[7.34 µM] | .
O=C(Nc1sc2c(c1C(=O)NC1CCCCC1)CCC2)c1ccco1 | -0.7 | ? | -15.8% | . | . | 0.3%
